Regarding GSIVRPSAPPARSSVP [YLPM1, P49750], the “selected by phage display” value with TSG101 1-145, Q99816 was “confidence 2 (active)”.

VPNMPSAPQAYSELQM [UBAP1, Q9NZ09]: in the assay with TSG101 1-145, Q99816, the “selected by phage display” value was “confidence 3 (active)”.

Take PTAPPLQPHPGLHHQS [CHD7, Q9P2D1]: in the assay with TSG101 1-145, Q99816, the “selected by phage display” value is “confidence 4 (active)”.

In the case of ANTDPTAPPYDTLLVF [CDH3, P22223], in the assay with TSG101 1-145, Q99816, the “selected by phage display” value was “confidence 2 (active)”.

Take GPTAPPAPGPTAPPAF [SUFU, Q9UMX1]: the “selected by phage display” value in the assay with TSG101 1-145, Q99816 is “confidence 2 (active)”.

For the molecule LLPETVSPSAPSWREP [CBX6, O95503], the “selected by phage display” value with TSG101 1-145, Q99816 is “confidence 3 (active)”.

As for SSSSSLSSASSSSTVV [ING3, Q9NXR8], the “selected by phage display” value with USP7 53-206, Q93009 was “confidence 2 (active)”.

DAPLLQPSAPSSSSSQ [GGA3, Q9NZ52]: the “selected by phage display” value with TSG101 1-145, Q99816 is “confidence 2 (active)”.

For KPSAPPAPELNNSLHP [KMT2D, O14686], the “selected by phage display” value in the assay with TSG101 1-145, Q99816 was “confidence 3 (active)”.

Take EEQAGTVASAPLGHSD [LRRFIP1, Q32MZ4]: the “selected by phage display” value with TSG101 1-145, Q99816 is “confidence 4 (active)”.

Take PLEPSAPSKLHSVTGI [BEST1, O76090]: the “selected by phage display” value with TSG101 1-145, Q99816 was “confidence 3 (active)”.

With PTLQPSAPQQARDPFE [DENND1A, Q8TEH3], in the assay with TSG101 1-145, Q99816, the “selected by phage display” value was “confidence 2 (active)”.

As to LTPTAPSRTGSVQTPP [SSFA2, P28290], in the assay with TSG101 1-145, Q99816, the “selected by phage display” value is “confidence 4 (active)”.

Turning to GAMAVTANPPSNPYWI [ATP10D, Q9P241], in the assay with TSG101 1-145, Q99816, the “selected by phage display” value is “confidence 2 (active)”.

With PSAAEHIVSPSAPAGD [TACC2, O95359], the “selected by phage display” value with TSG101 1-145, Q99816 was “confidence 2 (active)”.

On to AGPGGGLTPSAPPYGA [PIP4P1, Q86T03], for which the “selected by phage display” value with TSG101 1-145, Q99816 is “confidence 3 (active)”.

Consider PSAPTPPIPSPPSTLP [ANTXR1, Q9H6X2], for which the “selected by phage display” value with TSG101 1-145, Q99816 was “confidence 2 (active)”.

DAASSSGSSSHAHVNS [RTTN, Q86VV8]: the “selected by phage display” value with USP7 53-206, Q93009 was “confidence 3 (active)”.

Regarding APSAPPAPPAPPESTV [ATOH8, Q96SQ7], the “selected by phage display” value in the assay with TSG101 1-145, Q99816 was “confidence 3 (active)”.

Turning to LSRTFLSIPSAPPLYL [CCDC168, Q8NDH2], the “selected by phage display” value in the assay with TSG101 1-145, Q99816 was “confidence 2 (active)”.

For the molecule VQPSAPEHSSLASWLL [GUCY1B2, O75343], the “selected by phage display” value with TSG101 1-145, Q99816 was “confidence 4 (active)”.

With PSVPSVSTTSVTMPNV [TSC22D2, O75157], the “selected by phage display” value in the assay with USP7 53-206, Q93009 is “confidence 4 (active)”.

For PSAPPQVQLPVSLDLP [ZFHX4, Q86UP3], the “selected by phage display” value with TSG101 1-145, Q99816 is “confidence 2 (active)”.

With DSTVHTSATAPTYIAN [MGAM2, Q2M2H8], in the assay with TSG101 1-145, Q99816, the “selected by phage display” value was “confidence 3 (active)”.

Turning to SLMPSAPHPVKEASPG [TET1, Q8NFU7], in the assay with TSG101 1-145, Q99816, the “selected by phage display” value was “confidence 3 (active)”.

EALLTPLPPSAPPSVD [NPIPA3, F8WFD2]: the “selected by phage display” value with TSG101 1-145, Q99816 was “confidence 3 (active)”.

Take VPSAPIDPQAQLEADK [PKNOX2, Q96KN3]: the “selected by phage display” value with TSG101 1-145, Q99816 is “confidence 2 (active)”.

HDATASSSSAAATVRA [BSN, Q9UPA5]: in the assay with USP7 53-206, Q93009, the “selected by phage display” value is “confidence 4 (active)”.

EMAVVLNGGTIPTAPP [GPRC5B, Q9NZH0]: the “selected by phage display” value with TSG101 1-145, Q99816 was “confidence 4 (active)”.

For the molecule NLSLTPSAPSLTLEAG [SRCAP, Q6ZRS2], the “selected by phage display” value with TSG101 1-145, Q99816 is “confidence 3 (active)”.

In the case of LSNSESKATSSLMMLD [SIX4, Q9UIU6], in the assay with USP7 53-206, Q93009, the “selected by phage display” value is “confidence 2 (active)”.

The record behind these values is paper PMC8769072, “Proteome‐scale mapping of binding sites in the unstructured regions of the human proteome” (Molecular Systems Biology, 2022).

Sequence of TSG101 1-145, Q99816 (Q99816 1-145): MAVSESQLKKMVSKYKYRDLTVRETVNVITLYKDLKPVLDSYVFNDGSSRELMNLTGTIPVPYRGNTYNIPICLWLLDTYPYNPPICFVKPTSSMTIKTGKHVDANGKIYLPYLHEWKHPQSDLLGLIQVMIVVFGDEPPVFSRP
Sequence of USP7 53-206, Q93009 (Q93009 53-206): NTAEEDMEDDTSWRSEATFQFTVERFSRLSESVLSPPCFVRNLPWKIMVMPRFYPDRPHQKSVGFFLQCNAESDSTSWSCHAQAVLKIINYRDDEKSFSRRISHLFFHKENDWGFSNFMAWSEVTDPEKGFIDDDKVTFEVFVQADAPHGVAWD
